Results taken from PubChem BioAssay AID1159580 (chemical genetic matrix, 2015).
Several values for one entry are separate records, joined by “and”; a condition that tells them apart may be missing. Identical values can stand only once. The whole screen tested about 5,500 compounds, of which about 2,000 (36%) were called active. Inconclusive results (about 18%) are left out. Cut-off read from the data, not from the text of the source: active = normalized growth mostly below about 0.91 (no sharp cut-off); inconclusive = no clear call, values can overlap the other calls; inactive = mostly above about 0.92. The list shows a part of the results.

Experiment: chemical genetic growth profiling, strain panel (AID 1159580);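 note: tested at 20 µM; growth read once vehicle control cultures reached saturation at 30 °C; 1 = growth at the plate median or of vehicle wells; lower values mean less growth of the strain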
Conditions: growth OD

Measured: normalized growth

Cc1c(NC(C)C)c(=O)n(-c2ccccc2)n1C
inactive: S. cerevisiae deletion strains, locus YAL013W, strain DEP1, active compounds read low 1 | S. cerevisiae deletion strains, locus YBR021W, strain FUR4, active compounds read low 0.994 | S. cerevisiae deletion strains, locus YBR229C, strain ROT2, active compounds read low 0.989 | S. cerevisiae deletion strains, locus YCL029C, strain bik1, active compounds read low 0.983 | S. cerevisiae deletion strains, locus YDL035C, strain GPR1, active compounds read low 1.02 | S. cerevisiae deletion strains, locus YDL074C, strain BRE1, active compounds read low 0.987 | S. cerevisiae deletion strains, locus YDL101C, strain DUN1, active compounds read low 0.985 | S. cerevisiae deletion strains, locus YDL134C, strain PPH21, active compounds read low 0.996 | S. cerevisiae deletion strains, locus YDL185W, strain tfp1, active compounds read low 0.984 | S. cerevisiae deletion strains, locus YDL192W, strain arf1, active compounds read low 0.995 | S. cerevisiae deletion strains, locus YDR101C, strain arx1, active compounds read low 0.984 | S. cerevisiae deletion strains, locus YDR150W, strain NUM1, active compounds read low 1 | S. cerevisiae deletion strains, locus YDR162C, strain NBP2, active compounds read low 1.01 | S. cerevisiae deletion strains, locus YDR318W, strain mcm21, active compounds read low 0.98 | S. cerevisiae deletion strains, locus YDR388W, active compounds read low 0.974 | S. cerevisiae deletion strains, locus YDR502C, strain sam2, active compounds read low 1 | S. cerevisiae deletion strains, locus YEL061C, strain CIN8, active compounds read low 1 | S. cerevisiae deletion strains, locus YER110C, active compounds read low 0.984 | S. cerevisiae deletion strains, locus YER155C, strain BEM2, active compounds read low 0.99 | S. cerevisiae deletion strains, locus YER167W, strain BCK2, active compounds read low 1 | S. cerevisiae deletion strains, locus YGL078C, strain dbp3, active compounds read low 0.995 | S. cerevisiae deletion strains, locus YGL086W, strain mad1, active compounds read low 1 | S. cerevisiae deletion strains, locus YGL248W, strain PDE1, active compounds read low 1 | S. cerevisiae deletion strains, locus YGR078C, strain PAC10, active compounds read low 0.987 | S. cerevisiae deletion strains, locus YGR135W, strain pre9, active compounds read low 0.983 | S. cerevisiae deletion strains, locus YGR229C, strain SMI1, active compounds read low 0.998 | S. cerevisiae deletion strains, locus YGR252W, strain gcn5, active compounds read low 1.09 | S. cerevisiae deletion strains, locus YHR030C, strain SLT2, active compounds read low 0.998 and 1.03 | S. cerevisiae deletion strains, locus YHR079C, strain IRE1 (second series), active compounds read low 0.98 | S. cerevisiae deletion strains, locus YHR079C, strain IRE1, active compounds read low 1.03 | S. cerevisiae deletion strains, locus YHR094C, strain hxt1, active compounds read low 0.98 | S. cerevisiae deletion strains, locus YHR129C, strain ARP1, active compounds read low 0.991 | S. cerevisiae deletion strains, locus YHR200W, strain rpn10, active compounds read low 0.981 | S. cerevisiae deletion strains, locus YIL066C, strain RNR3, active compounds read low 0.998 | S. cerevisiae deletion strains, locus YIL073C, strain SPO22, active compounds read low 1 | S. cerevisiae deletion strains, locus YIL125W, strain kgd1, active compounds read low 0.99 | S. cerevisiae deletion strains, locus YIR030C, strain dcg1, active compounds read low 0.986 | S. cerevisiae deletion strains, locus YJL095W, strain BCK1, active compounds read low 0.99 and 1.03 | S. cerevisiae deletion strains, locus YJL134W, strain LCB3, active compounds read low 0.998 | S. cerevisiae deletion strains, locus YJL168C, strain set2, active compounds read low 0.98 | S. cerevisiae deletion strains, locus YJL187C, strain SWE1 (second series), active compounds read low 0.984 | S. cerevisiae deletion strains, locus YJR043C, strain POL32, active compounds read low 1 | S. cerevisiae deletion strains, locus YJR066W, strain TOR1, active compounds read low 0.962 | S. cerevisiae deletion strains, locus YJR075W, strain HOC1, active compounds read low 0.994 | S. cerevisiae deletion strains, locus YKL009W, strain mrt4, active compounds read low 0.999 | S. cerevisiae deletion strains, locus YKL068W, active compounds read low 0.989 | S. cerevisiae deletion strains, locus YKL085W, strain MDH1 (second series), active compounds read low 1 | S. cerevisiae deletion strains, locus YKL085W, strain MDH1, active compounds read low 1 | S. cerevisiae deletion strains, locus YKL190W, strain CNB1, active compounds read low 1 | S. cerevisiae deletion strains, locus YKR001C, strain vps1, active compounds read low 0.992 | S. cerevisiae deletion strains, locus YLR039C, strain RIC1, active compounds read low 1.05 | S. cerevisiae deletion strains, locus YLR058C, strain SHM2, active compounds read low 0.988 | S. cerevisiae deletion strains, locus YLR102C, strain apc9, active compounds read low 0.98 | S. cerevisiae deletion strains, locus YLR113W, strain HOG1, active compounds read low 1.05 | S. cerevisiae deletion strains, locus YLR262C, strain YPT6, active compounds read low 1.01 | S. cerevisiae deletion strains, locus YLR268W, strain sec22, active compounds read low 0.925 | S. cerevisiae deletion strains, locus YLR330W, strain CHS5, active compounds read low 1.01 | S. cerevisiae deletion strains, locus YLR342W, strain FKS1 (second series), active compounds read low 1.04 | S. cerevisiae deletion strains, locus YLR371W, strain rom2, active compounds read low 0.974 | S. cerevisiae deletion strains, locus YLR418C, strain cdc73, active compounds read low 0.957 | S. cerevisiae deletion strains, locus YML016C, strain PPZ1, active compounds read low 0.988 | S. cerevisiae deletion strains, locus YML032C, strain rad52, active compounds read low 0.964 | S. cerevisiae deletion strains, locus YML124C, strain tub3, active compounds read low 0.985 | S. cerevisiae deletion strains, locus YMR078C, strain ctf18, active compounds read low 0.989 | S. cerevisiae deletion strains, locus YMR223W, strain ubp8, active compounds read low 1.01 | S. cerevisiae deletion strains, locus YMR263W, strain SAP30, active compounds read low 1 | S. cerevisiae deletion strains, locus YMR307W, strain GAS1, active compounds read low 0.978 | S. cerevisiae deletion strains, locus YNL067W, strain RPL9B, active compounds read low 0.986 | S. cerevisiae deletion strains, locus YNL128W, strain TEP1, active compounds read low 1 | S. cerevisiae deletion strains, locus YNL153C, strain GIM3, active compounds read low 0.986 | S. cerevisiae deletion strains, locus YNL183C, strain NPR1, active compounds read low 0.974 | S. cerevisiae deletion strains, locus YNL233W, strain BNI4, active compounds read low 0.986 | S. cerevisiae deletion strains, locus YNL250W, strain rad50, active compounds read low 0.977 | S. cerevisiae deletion strains, locus YNL271C, strain bni1, active compounds read low 0.986 | S. cerevisiae deletion strains, locus YNL298W, strain CLA4, active compounds read low 0.971 | S. cerevisiae deletion strains, locus YNL307C, strain MCK1, active compounds read low 0.982 | S. cerevisiae deletion strains, locus YNL322C, strain KRE1, active compounds read low 0.993 | S. cerevisiae deletion strains, locus YNR052C, strain pop2, active compounds read low 0.991 | S. cerevisiae deletion strains, locus YOL006C, strain TOP1, active compounds read low 0.927 | S. cerevisiae deletion strains, locus YOL012C, strain htz1 1.17 | S. cerevisiae deletion strains, locus YOL147C, strain pex11, active compounds read low 0.991 | S. cerevisiae deletion strains, locus YOR061W, strain CKA2, active compounds read low 0.997 | S. cerevisiae deletion strains, locus YOR069W, strain VPS5, active compounds read low 0.988 | S. cerevisiae deletion strains, locus YOR136W, strain idh2, active compounds read low 0.971 | S. cerevisiae deletion strains, locus YOR144C, strain elg1, active compounds read low 0.97 | S. cerevisiae deletion strains, locus YOR184W, strain ser1, active compounds read low 0.985 | S. cerevisiae deletion strains, locus YOR231W, strain MKK1, active compounds read low 1.04 | S. cerevisiae deletion strains, locus YOR316C, strain cot1, active compounds read low 0.982 | S. cerevisiae deletion strains, locus YPL055C, strain LGE1, active compounds read low 1.01 | S. cerevisiae deletion strains, locus YPL241C, strain CIN2, active compounds read low 1 | S. cerevisiae deletion strains, locus YPL256C, strain CLN2, active compounds read low 1.09 | S. cerevisiae deletion strains, locus YPR119W, strain clb2, active compounds read low 0.982 | S. cerevisiae deletion strains, locus YPR141C, strain kar3, active compounds read low 0.975 | S. cerevisiae deletion strains, locus YPR163C, strain tif3, active compounds read low 0.982 | S. cerevisiae deletion strains, locus YPR167C, strain met16, active compounds read low 0.971 | S. cerevisiae deletion strains, strain wtn01, active compounds read low 0.971 | S. cerevisiae strains, strain wild type, active compounds read low 0.995
